hgDAF-12 ag = activates the H. glycines DAF-12 receptor ligand-binding domain | HEK293 GAL4-hgDAF12 UAS-luciferase reporter, agonist luminescence; normalized to butyrate control | activation, % at 6.8 µM | 370,000 tested, 1.8% active;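 active = activation above a cutoff set at the mean of all screened compounds plus 3 SD, cut at about 10% in these data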;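 also: 0% = DMSO wells and 100% = sodium butyrate wells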
APP 5'UTR act = activates APP 5'UTR luciferase reporter | AID 1276 | activation, % at 2 µM | 190,000 tested, 1% active | SH-SY5Y APP 5'UTR luciferase reporter, luminescence; zero percent = DMSO vehicle wells;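 active = activation above a set limit, based on mean plus 3 SD of controls, cut at about 140% in these data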
NF-kB expr up = raises NF-kB expression in human neuronal cells; 190,000 tested, 1.6% active; fold change at 12.5 µM; NF-kB reporter expression; stronger effect = higher value; in the data active = fold change above about 3.3
hcDAF12 agonist = activators of H. contortus DAF-12 nuclear receptor; HEK293 hcDAF-12 lit1-tk-luc reporter, luminescence; 0% DMSO, 100% Δ7-dafachronic acid; activation, % at 6.8 µM; 370,000 tested, 1.4% active;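 active = activation above the mean of all tested compounds plus 3 SD, cut at about 5.5% in these data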;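 also: 100% = response to 3 µM Δ7-dafachronic acid high control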
ssDAF-12 act = activators of S. stercoralis DAF-12 nuclear receptor; AID 652126; 370,000 tested, 1% active; activation, % at 6.8 µM; HEK293 ssDAF-12/GRIP1 lit1-tk-luc reporter, luminescence; % of 3 µM dafachronic acid response;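 active = activation above the mean over all tested compounds plus 3 SD, cut at about 0.9% in these data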;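 also: 0% = DMSO-only wells and 100% = 3 µM delta7-dafachronic acid wells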
* = called active by the depositor; x = no result given. This is a sample that favours compounds with a hit; in the whole collection about 3.4% have one here.

SMILES	hgDAF-12 ag	APP 5'UTR act	NF-kB expr up	hcDAF12 agonist	ssDAF-12 act
CC(=O)OCCCN1CCC2(CCC(c3ccccc3)CC2)C1=O (stereo not drawn)	-2	x	x	-2	-1
N[C@H](C(=O)N1CCC[C@@H]1C(=O)N1CCC2CCN(S(=O)(=O)c3ccccc3)CC21)c1ccccc1 (stereo partly drawn)	-2	x	x	1	-1
CCc1ccccc1C1C(=O)c2ccccc2C1=O	2	x	x	-1	-1
COC(=O)c1cc(C(C)c2c[nH]c3ccccc23)n2ccccc12 (stereo not drawn)	-4	x	x	4	-1
O=C(NCCc1ccccc1)C1CCN(C(=O)c2ccc([N+](=O)[O-])cc2)CC1	5	-13	1.3	1	0.9*
COc1ccc(C2Nc3cccc4cccc(c34)N2)cc1	6	27	x	5	0
CCc1cc2c(=O)c(-c3ccc4c(c3)OCCO4)coc2cc1OC(=O)c1ccco1	11*	141*	2.9	3	-1
CCOC(=O)CSc1nc2sc3c(c2c(=O)n1-c1ccc(C)cc1)CCN(C)C3	0	x	x	6.1*	0
COc1cc([N+](=O)[O-])ccc1NC(=S)NNC(=O)c1ccc2c(c1)OCO2	2	x	x	1	-1
Cc1cc(/C(N)=N/OC(=O)c2ccc(Cl)cc2)no1	11*	x	x	4	0
Cc1cc2nc(-c3ccc(SCC(=O)Nc4nccs4)nc3)[nH]c2cc1C	4	156*	1.7	4	0
Fc1ccccc1Cn1ccc2ccc(-c3ccc4ccn(Cc5ccccc5)c4c3)cc21	2	x	x	0	-1
COc1ccc(-c2nnn3c2Cn2c4ccccc4c(=O)n2[C@@H](C(C)C)C3)cc1	-3	x	x	-3	0
COc1ccc(NC(=O)c2onc(C)c2Cl)cc1	8	x	x	5	0.9*
O=c1sc(Nc2ccccc2)nc2ccsc12	9	66	2.5	6.2*	0
COc1ccc2c(c1)CCc1c(C(=O)NCc3cccnc3)noc1-2	0	24	1.4	0	-1
NNC(=O)CSc1nc(-c2ccccc2)cn1-c1ccccc1	-7	x	x	-2	-2
CCOc1ccc(NC(=O)NC2CCCCCCC2)cc1	12*	x	x	5	0
c1ccc(Cn2cc(CCOCc3ccccn3)c3ccccc32)cc1	9	x	x	2	0.9*
Cc1ccc(NC(=O)NCC2CCN(Cc3cccc(Cl)c3)CC2)cc1Cl	3	-7	0.89	-1	1.7*
Cc1sc2nc(COC(=O)CNC(=O)c3ccccc3Cl)[nH]c(=O)c2c1C	0	x	x	-1	-1
COc1ccc(C2CC(c3ccccc3)=NN2c2ccc(N)cc2)cc1 (stereo not drawn)	11*	7	1.4	3	0
CC(C)(C)OC(=O)NCc1cc(F)ccc1/C=C/S(=O)(=O)NC1CCCC1	-2	x	x	-1	-2
Cc1nc2c(-c3ccccc3)c(C)nn2c(N)c1-c1ccccc1	8	199*	2.2	4	0
O=S(=O)(Nc1ccc(C(O)(C(F)(F)F)C(F)(F)F)cc1)c1cccs1	-2	x	x	1	-1
SMILES	hgDAF-12 ag	APP 5'UTR act	NF-kB expr up	hcDAF12 agonist	ssDAF-12 act
COCCCN1C(=O)[C@H](CC(=O)N2CCSCC2)[C@]2(C(=O)OC)CCCCC=C12	1	x	x	0	-1
CN(C)c1cccc(/C=C2\CC3(OC(=O)C4CCCC4)CCCN2C3)c1 (stereo not drawn)	-1	x	x	1	-1
CN(C)C(=O)CSc1cccc2cccnc12	-3	-11	5.1*	-2	-1
O=C(CN1CCOCC1)c1c[nH]c2ccccc12	0	8	0.87	0	0
COC1=C[C@H](C(=O)NCc2ccc(Cl)cc2)C(C)C(c2ccccc2)CC1=O (stereo partly drawn)	5	x	x	-1	-1
Cc1ccc(Cc2c(-c3cccc(Br)c3)nc3ccc(C)cn23)cc1	12*	x	x	4	1
O=C(O)CCC(=O)Nc1ccccc1C(=O)Nc1ccccc1	0	5	0.94	1	0
O=C(CSc1ccccc1)NC1CCCCN(Cc2ccc(Cl)cc2)C1=O (stereo not drawn)	-1	x	x	-1	-2
Cc1ccc(NC(=O)[C@H](C)NC(=O)C2CCN(C(=O)[C@@H](N)CC(C)C)CC2)cc1	2	x	x	6.0*	0
Cc1cc(C)c2c(c1)c1nnc(SCCN3CCCCC3)nc1n2C	6	x	x	6.1*	1.6*
COc1cccc(C(=O)Nc2ccc(C(=O)NCC3COc4ccccc4O3)cc2)c1 (stereo not drawn)	0	x	x	-5	-1
C#Cc1cccc(OCC(C)CN2CCC(C(O)(c3ccccc3)c3ccccc3)CC2)c1 (stereo not drawn)	1	x	x	-3	-2
Cc1ccc2nc(NC(=O)c3ccc(-c4nc5ccccc5s4)s3)sc2c1	-9	-1	0.68	-3	-2
CN(Cc1ccccc1)C(=O)OCc1cn(Cc2c(F)cccc2F)nn1	-1	x	x	-3	-1
Cc1cc(C(=O)N/N=C/c2ccc([N+](=O)[O-])cc2)c(C)o1	11*	12	1.2	-1	-1
O=C(Nc1ccccc1)N(O)c1ccc(Cl)cc1	5	21	3.3	4	1.6*
O=C(Nc1ccc(Cl)cn1)Nc1ccccc1F	8	17	2.2	1	1.6*
O=C1/C(=C/c2cccs2)Cc2ccccc21	5	56	2.9	1	-1
O=C(CCc1ccccc1)N[C@H]1[C@@H](OC(=O)c2ccco2)CCC[C@@]12C(=O)N(Cc1ccccc1)c1ccccc12	0	x	x	-4	-1
COc1cccc(NC(=O)Nc2ccc3c(c2)CCC3)c1	12*	x	x	4	-1
O=C1c2ccccc2NC2(CCCCC2)N1N=C1CCCCC1	12*	-1	1.2	1	0
Cn1c(N)c(C(=O)Nc2ccccc2F)sc1=S	-2	x	x	-1	-1
COc1ccc(N=c2sc3ccccc3n2C)cc1	11*	134	5.6*	6.1*	0
CC(=O)N1CCN(C(=O)c2cc3c(s2)CCC(C)C3)CC1 (stereo not drawn)	6	x	x	0	1.0*
Nc1nc2ccc(Oc3ccccc3)cc2s1	12*	80	2.5	1	0
COC(=O)c1sc(NC(=O)CSc2nnc(Cn3nnc4ccccc43)n2C)nc1C	1	0	1	1	1.1*
